# Measurements published in PMC12820563, “FoxP3 forms a head-to-head dimer in vivo and stabilizes its multimerization on adjacent microsatellites”.
# The full ranking holds about 16,000 sequences; the median of “rpm ratio (pull-down/input)” is about 0.5, and the highest 2% start at about 5.5. Many of the other results were omitted from the sample, so the highest values are more common in it than they were.
# Molecular target: T1, MBP-FoxP3dN (Mus musculus, UniProt Q99JB6 188-423)
# T1 sequence: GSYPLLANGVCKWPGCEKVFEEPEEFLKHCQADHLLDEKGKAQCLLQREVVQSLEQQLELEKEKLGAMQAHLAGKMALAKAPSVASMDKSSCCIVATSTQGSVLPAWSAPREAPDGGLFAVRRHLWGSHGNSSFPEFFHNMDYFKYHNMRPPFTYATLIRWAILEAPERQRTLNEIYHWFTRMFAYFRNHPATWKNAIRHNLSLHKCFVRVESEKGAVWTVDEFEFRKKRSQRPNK
# Assay: PD-seq (MBP pull-down with sequencing); 20 mM Tris-HCl pH 7.5, 100 mM NaCl, 1.5 mM MgCl2, 0.4 uM protein, 0.1 uM dsDNA library, 30 min, room temperature, amylose pull-down; high values mean tight binding
# Conditions: protein: recombinant; tags: His6-MBP; chain copies: 2; dsDNA, one strand shown
# Outline: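 Protein and DNA were mixed at 0.4 µM and 0.1 µM and held for 30 min at room temperature in Tris pH 7.5 buffer with NaCl and MgCl2; the protein was a His6-MBP-tagged, N-terminally truncated mouse FoxP3 or FoxP1 fragment from E. coli, and the DNA a Klenow-filled double-stranded degenerate library. Amylose resin captured the complexes, which were washed three times. Binding is read as reads-per-million enrichment of pull-down versus input after Illumina sequencing, with replicates pooled.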
row,Sequence,binding signal
1,GATGATTGTTCTCCCAGCTGATGAATTGTAGCATTCGAGTAAACAAATTTTCCTAATCTTTCTGTTCAAGCGCCATCTAC,5.76 RPM ratio (pull-down/input)
2,GATGATTGTTCTCCCAGCTGATGAATTATGTTCTTCGAGTAAACAAATTTTCCTAATCTTTCTGTTCAAGCGCCATCTAC,1.3 RPM ratio (pull-down/input)
3,GATGATTGTTCTCCCAGCTGATGAATTGGCCCTCTCGAGTAAACAAATTTTCCTAATCTTTCTGTTCAAGCGCCATCTAC,0.358 RPM ratio (pull-down/input)
4,GATGATTGTTCTCCCAGCTGATGAATTGTGCCGATCGAGTAAACAAATTTTCCTAATCTTTCTGTTCAAGCGCCATCTAC,1.02 RPM ratio (pull-down/input)
5,GATGATTGTTCTCCCAGCTGATGAATTGAGCATCTCGAGTAAACAAATTTTCCTAATCTTTCTGTTCAAGCGCCATCTAC,6.26 RPM ratio (pull-down/input)
6,GATGATTGTTCTCCCAGCTGATGAATTTCTGCTGTCGAGTAAACAAATTTTCCTAATCTTTCTGTTCAAGCGCCATCTAC,0.378 RPM ratio (pull-down/input)
7,GATGATTGTTCTCCCAGCTGATGAATTTTGCGCATCGAGTAAACAAATTTTCCTAATCTTTCTGTTCAAGCGCCATCTAC,1.98 RPM ratio (pull-down/input)
8,GATGATTGTTCTCCCAGCTGATGAATTACACAACTCGAGTAAACAAATTTTCCTAATCTTTCTGTTCAAGCGCCATCTAC,0.854 RPM ratio (pull-down/input)
9,GATGATTGTTCTCCCAGCTGATGAATTCCGAACTTCGAGTAAACAAATTTTCCTAATCTTTCTGTTCAAGCGCCATCTAC,0.253 RPM ratio (pull-down/input)
10,GATGATTGTTCTCCCAGCTGATGAATTACGCCACTCGAGTAAACAAATTTTCCTAATCTTTCTGTTCAAGCGCCATCTAC,6.17 RPM ratio (pull-down/input)
11,GATGATTGTTCTCCCAGCTGATGAATTGTTTTTATCGAGTAAACAAATTTTCCTAATCTTTCTGTTCAAGCGCCATCTAC,3.74 RPM ratio (pull-down/input)
12,GATGATTGTTCTCCCAGCTGATGAATTTGCATCTTCGAGTAAACAAATTTTCCTAATCTTTCTGTTCAAGCGCCATCTAC,7.16 RPM ratio (pull-down/input)
13,GATGATTGTTCTCCCAGCTGATGAATTTTTGTGTTCGAGTAAACAAATTTTCCTAATCTTTCTGTTCAAGCGCCATCTAC,1.04 RPM ratio (pull-down/input)
14,GATGATTGTTCTCCCAGCTGATGAATTCCCTGCATCGAGTAAACAAATTTTCCTAATCTTTCTGTTCAAGCGCCATCTAC,0.746 RPM ratio (pull-down/input)
15,GATGATTGTTCTCCCAGCTGATGAATTTCTACCGTCGAGTAAACAAATTTTCCTAATCTTTCTGTTCAAGCGCCATCTAC,0.222 RPM ratio (pull-down/input)
16,GATGATTGTTCTCCCAGCTGATGAATTCAATAGGTCGAGTAAACAAATTTTCCTAATCTTTCTGTTCAAGCGCCATCTAC,0.536 RPM ratio (pull-down/input)
17,GATGATTGTTCTCCCAGCTGATGAATTTTTTGATTCGAGTAAACAAATTTTCCTAATCTTTCTGTTCAAGCGCCATCTAC,0.323 RPM ratio (pull-down/input)
18,GATGATTGTTCTCCCAGCTGATGAATTATGGCATTCGAGTAAACAAATTTTCCTAATCTTTCTGTTCAAGCGCCATCTAC,5.55 RPM ratio (pull-down/input)
19,GATGATTGTTCTCCCAGCTGATGAATTTGTATGGTCGAGTAAACAAATTTTCCTAATCTTTCTGTTCAAGCGCCATCTAC,6.04 RPM ratio (pull-down/input)
20,GATGATTGTTCTCCCAGCTGATGAATTTAAGGATTCGAGTAAACAAATTTTCCTAATCTTTCTGTTCAAGCGCCATCTAC,0.302 RPM ratio (pull-down/input)
21,GATGATTGTTCTCCCAGCTGATGAATTCTCCCATTCGAGTAAACAAATTTTCCTAATCTTTCTGTTCAAGCGCCATCTAC,0.243 RPM ratio (pull-down/input)

row,Sequence,binding signal
1,GATGATTGTTCTCCCAGCTGATGAATTTTGTTCGTCGAGTAAACAAATTTTCCTAATCTTTCTGTTCAAGCGCCATCTAC,1.45 RPM ratio (pull-down/input)
2,GATGATTGTTCTCCCAGCTGATGAATTTGACGTATCGAGTAAACAAATTTTCCTAATCTTTCTGTTCAAGCGCCATCTAC,1.27 RPM ratio (pull-down/input)
3,GATGATTGTTCTCCCAGCTGATGAATTCATACTATCGAGTAAACAAATTTTCCTAATCTTTCTGTTCAAGCGCCATCTAC,0.534 RPM ratio (pull-down/input)
4,GATGATTGTTCTCCCAGCTGATGAATTGTTTACTTCGAGTAAACAAATTTTCCTAATCTTTCTGTTCAAGCGCCATCTAC,7.35 RPM ratio (pull-down/input)
5,GATGATTGTTCTCCCAGCTGATGAATTAGAAGGATCGAGTAAACAAATTTTCCTAATCTTTCTGTTCAAGCGCCATCTAC,0.225 RPM ratio (pull-down/input)
6,GATGATTGTTCTCCCAGCTGATGAATTGTGCAATTCGAGTAAACAAATTTTCCTAATCTTTCTGTTCAAGCGCCATCTAC,6.39 RPM ratio (pull-down/input)
7,GATGATTGTTCTCCCAGCTGATGAATTATGAATGTCGAGTAAACAAATTTTCCTAATCTTTCTGTTCAAGCGCCATCTAC,1.04 RPM ratio (pull-down/input)
8,GATGATTGTTCTCCCAGCTGATGAATTTTGTATCTCGAGTAAACAAATTTTCCTAATCTTTCTGTTCAAGCGCCATCTAC,5.89 RPM ratio (pull-down/input)
9,GATGATTGTTCTCCCAGCTGATGAATTATTCCATTCGAGTAAACAAATTTTCCTAATCTTTCTGTTCAAGCGCCATCTAC,0.434 RPM ratio (pull-down/input)
10,GATGATTGTTCTCCCAGCTGATGAATTCCCGCCTTCGAGTAAACAAATTTTCCTAATCTTTCTGTTCAAGCGCCATCTAC,2.93 RPM ratio (pull-down/input)
11,GATGATTGTTCTCCCAGCTGATGAATTTTGTTACTCGAGTAAACAAATTTTCCTAATCTTTCTGTTCAAGCGCCATCTAC,3.84 RPM ratio (pull-down/input)
12,GATGATTGTTCTCCCAGCTGATGAATTTGGTCCGTCGAGTAAACAAATTTTCCTAATCTTTCTGTTCAAGCGCCATCTAC,0.363 RPM ratio (pull-down/input)
13,GATGATTGTTCTCCCAGCTGATGAATTTGTGTTTTCGAGTAAACAAATTTTCCTAATCTTTCTGTTCAAGCGCCATCTAC,5.24 RPM ratio (pull-down/input)
14,GATGATTGTTCTCCCAGCTGATGAATTGCCCAAATCGAGTAAACAAATTTTCCTAATCTTTCTGTTCAAGCGCCATCTAC,0.385 RPM ratio (pull-down/input)
15,GATGATTGTTCTCCCAGCTGATGAATTTTATGACTCGAGTAAACAAATTTTCCTAATCTTTCTGTTCAAGCGCCATCTAC,0.491 RPM ratio (pull-down/input)
16,GATGATTGTTCTCCCAGCTGATGAATTCAGCAACTCGAGTAAACAAATTTTCCTAATCTTTCTGTTCAAGCGCCATCTAC,4.78 RPM ratio (pull-down/input)
17,GATGATTGTTCTCCCAGCTGATGAATTTGCATGTTCGAGTAAACAAATTTTCCTAATCTTTCTGTTCAAGCGCCATCTAC,3.83 RPM ratio (pull-down/input)
18,GATGATTGTTCTCCCAGCTGATGAATTGCTTTGGTCGAGTAAACAAATTTTCCTAATCTTTCTGTTCAAGCGCCATCTAC,1.08 RPM ratio (pull-down/input)
19,GATGATTGTTCTCCCAGCTGATGAATTCCGCTGTTCGAGTAAACAAATTTTCCTAATCTTTCTGTTCAAGCGCCATCTAC,1.28 RPM ratio (pull-down/input)
20,GATGATTGTTCTCCCAGCTGATGAATTGGGTGAGTCGAGTAAACAAATTTTCCTAATCTTTCTGTTCAAGCGCCATCTAC,0.443 RPM ratio (pull-down/input)
21,GATGATTGTTCTCCCAGCTGATGAATTCCGCAAATCGAGTAAACAAATTTTCCTAATCTTTCTGTTCAAGCGCCATCTAC,0.692 RPM ratio (pull-down/input)

row,Sequence,binding signal
1,GATGATTGTTCTCCCAGCTGATGAATTGCATCGGTCGAGTAAACAAATTTTCCTAATCTTTCTGTTCAAGCGCCATCTAC,1.43 RPM ratio (pull-down/input)
2,GATGATTGTTCTCCCAGCTGATGAATTCCCACTCTCGAGTAAACAAATTTTCCTAATCTTTCTGTTCAAGCGCCATCTAC,0.323 RPM ratio (pull-down/input)
3,GATGATTGTTCTCCCAGCTGATGAATTTTTTATTTCGAGTAAACAAATTTTCCTAATCTTTCTGTTCAAGCGCCATCTAC,0.301 RPM ratio (pull-down/input)
4,GATGATTGTTCTCCCAGCTGATGAATTTCATACATCGAGTAAACAAATTTTCCTAATCTTTCTGTTCAAGCGCCATCTAC,0.449 RPM ratio (pull-down/input)
5,GATGATTGTTCTCCCAGCTGATGAATTTGGTGCATCGAGTAAACAAATTTTCCTAATCTTTCTGTTCAAGCGCCATCTAC,1.86 RPM ratio (pull-down/input)
6,GATGATTGTTCTCCCAGCTGATGAATTGATGCCATCGAGTAAACAAATTTTCCTAATCTTTCTGTTCAAGCGCCATCTAC,3.67 RPM ratio (pull-down/input)
7,GATGATTGTTCTCCCAGCTGATGAATTTCAAGTTTCGAGTAAACAAATTTTCCTAATCTTTCTGTTCAAGCGCCATCTAC,0.283 RPM ratio (pull-down/input)
8,GATGATTGTTCTCCCAGCTGATGAATTTCCCATGTCGAGTAAACAAATTTTCCTAATCTTTCTGTTCAAGCGCCATCTAC,0.287 RPM ratio (pull-down/input)
9,GATGATTGTTCTCCCAGCTGATGAATTGTGCCATTCGAGTAAACAAATTTTCCTAATCTTTCTGTTCAAGCGCCATCTAC,6.37 RPM ratio (pull-down/input)
10,GATGATTGTTCTCCCAGCTGATGAATTTGTCGGTTCGAGTAAACAAATTTTCCTAATCTTTCTGTTCAAGCGCCATCTAC,3.1 RPM ratio (pull-down/input)
11,GATGATTGTTCTCCCAGCTGATGAATTGCTTCCCTCGAGTAAACAAATTTTCCTAATCTTTCTGTTCAAGCGCCATCTAC,0.536 RPM ratio (pull-down/input)
12,GATGATTGTTCTCCCAGCTGATGAATTCACGCATTCGAGTAAACAAATTTTCCTAATCTTTCTGTTCAAGCGCCATCTAC,5.67 RPM ratio (pull-down/input)
13,GATGATTGTTCTCCCAGCTGATGAATTCGACGCATCGAGTAAACAAATTTTCCTAATCTTTCTGTTCAAGCGCCATCTAC,0.992 RPM ratio (pull-down/input)
14,GATGATTGTTCTCCCAGCTGATGAATTATGCAAATCGAGTAAACAAATTTTCCTAATCTTTCTGTTCAAGCGCCATCTAC,1.16 RPM ratio (pull-down/input)
15,GATGATTGTTCTCCCAGCTGATGAATTGGGTGTTTCGAGTAAACAAATTTTCCTAATCTTTCTGTTCAAGCGCCATCTAC,1.38 RPM ratio (pull-down/input)
16,GATGATTGTTCTCCCAGCTGATGAATTTCCCGTGTCGAGTAAACAAATTTTCCTAATCTTTCTGTTCAAGCGCCATCTAC,0.287 RPM ratio (pull-down/input)
17,GATGATTGTTCTCCCAGCTGATGAATTATGTGTATCGAGTAAACAAATTTTCCTAATCTTTCTGTTCAAGCGCCATCTAC,5.73 RPM ratio (pull-down/input)
18,GATGATTGTTCTCCCAGCTGATGAATTGGTTTGGTCGAGTAAACAAATTTTCCTAATCTTTCTGTTCAAGCGCCATCTAC,3.6 RPM ratio (pull-down/input)
19,GATGATTGTTCTCCCAGCTGATGAATTCGGCCATTCGAGTAAACAAATTTTCCTAATCTTTCTGTTCAAGCGCCATCTAC,3.92 RPM ratio (pull-down/input)
20,GATGATTGTTCTCCCAGCTGATGAATTGCTTTCATCGAGTAAACAAATTTTCCTAATCTTTCTGTTCAAGCGCCATCTAC,1.04 RPM ratio (pull-down/input)
21,GATGATTGTTCTCCCAGCTGATGAATTTAAGGTGTCGAGTAAACAAATTTTCCTAATCTTTCTGTTCAAGCGCCATCTAC,0.772 RPM ratio (pull-down/input)
